In PubChem BioAssay (NCI):
The panel holds about 83,000 compounds, 20% with a hit somewhere; the sample as a whole holds those more often.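 Plates (96-well) were seeded with cells, treated with compound at one concentration, and incubated for 48 hours before percent growth was determined.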 Unmarked numbers belong to inactive results. Active and inactive are the calls of the source. How the source made its calls: active means growth percent below 10; inactive means the rest.

Key:
Test in all cases: NCI-60 one-dose screen, 48 h (100 = growth as untreated, 0 = no growth, -100 = all killed)
Details in all cases: 10 µM
NCI-H23 lung = system: NCI-H23 lung
NCI-H226 lung = system: NCI-H226 lung
NCI-H322M lung = system: NCI-H322M lung
HOP-62 NSCLC = system: HOP-62 NSCLC
NCI-H460 lung = system: NCI-H460 lung
HOP-92 NSCLC = system: HOP-92 NSCLC
NCI-H522 lung = system: NCI-H522 lung
A549/ATCC NSCLC = system: A549/ATCC NSCLC
786-0 renal = system: 786-0 renal
COLO 205 colon = system: COLO 205 colon
DU-145 prostate = system: DU-145 prostate
K-562 leukemia = system: K-562 leukemia
MALME-3M melanoma = system: MALME-3M melanoma
MDA-MB-231 breast = system: MDA-MB-231 breast
SF-268 CNS = system: SF-268 CNS
SF-295 CNS = system: SF-295 CNS
SF-539 CNS = system: SF-539 CNS
UACC-257 melanoma = system: UACC-257 melanoma
M14 melanoma = system: M14 melanoma
RXF 393 renal = system: RXF 393 renal

Row | Structure (SMILES) | growth (NCI-H23 lung) | growth (NCI-H226 lung) | growth (NCI-H322M lung) | growth (HOP-62 NSCLC) | growth (NCI-H460 lung) | growth (HOP-92 NSCLC) | growth (NCI-H522 lung) | growth (A549/ATCC NSCLC) | growth (786-0 renal) | growth (COLO 205 colon) | growth (DU-145 prostate) | growth (K-562 leukemia) | growth (MALME-3M melanoma) | growth (MDA-MB-231 breast) | growth (SF-268 CNS) | growth (SF-295 CNS) | growth (SF-539 CNS) | growth (UACC-257 melanoma) | growth (M14 melanoma) | growth (RXF 393 renal)
1 | Cc1ccc(-c2nc(Nc3ccccc3C(=O)O)c3ccccc3n2)cc1 | -4.11% (active) | 15.3% | 33.8% | 28.3% | -9.44% (active) | -19.5% (active) | 33.2% | 30.5% | 18.7% | 80.9% | 19.4% | 17.6% | 19.6% | 35.4% | 11.2% | 5.81% (active) | 21.3% | 28.6% | 12.6% | 
2 | Cc1ccc(-c2cc(C(=O)N=Nc3c(O)[nH]c4ccc(Br)cc34)c3ccccc3n2)cc1 | 51.2% | 65.3% | 80.9% | 86.1% | 47.3% | 87.6% | 78.7% | 85.8% | 88.6% | 108% | 85.8% | 17.8% | 80.2% | 41.7% | 80.9% | 76.5% | 76% | 103% | 75.6% | 
3 | O=C(Nc1cccc(C(F)(F)F)c1)c1cncc(C#Cc2cnc3cccnn23)c1 | 12.7% | 27.1% | 71.6% | 33.7% | 70.7% | 7.14% (active) | 54.9% | 63% | 40.1% | 82.3% | 22.6% | 8.07% (active) | 28% | 27.9% | 46.4% | 63.5% | 31.9% | 83.6% | 35.5% | 
4 | COc1ccc(Nc2nc(N)n(Cc3cccc(Br)c3)n2)cc1 | 0.552% (active) | 10% | 27.7% | 35.1% | -17.6% (active) | -36.9% (active) | -20.9% (active) | 19.6% | -9.25% (active) | -46.6% (active) | 22.6% | 7.86% (active) | -25% (active) | -5.79% (active) | 16% | 4.42% (active) | -3.08% (active) | 6.73% (active) | 0.65% (active) | 
5 | Nc1nc2c(F)c(F)c(F)c(F)c2s1 | 102% | 98.6% | 103% | 92.6% | 107% | 90.5% | 89.5% | 99.4% | 85.1% | 114% | 114% | 93.1% | 103% | 116% | 97.8% | 96% | 99% | 104% | 113% | 109%
6 | O=C(CSc1nnc(-c2c[nH]c3ccccc23)n1-c1ccccc1)Nc1ccc(C(=O)/C=C/c2ccc(Cl)cc2)cc1 | 61.5% | 74.8% | 89% | 85.8% | 88.2% | 87.3% | 76.8% | 79.3% | 93.6% | 89.7% | 79.7% | 59.4% | 61.6% | 79.3% | 56.9% | 65.3% | 63.9% | 104% | 81.8% | 
7 | COc1ccc(CN2[C@H](C(=O)NCc3ccc(C(=O)NO)cc3)Cc3c([nH]c4ccccc34)[C@H]2C2CC2)cc1 | 52.3% | 55.8% | 59.4% | 63.1% | 33.6% | 40.1% | 22.2% | 61.3% | 61.7% | 47.3% | 57% | 26.2% | 30.4% | 54.5% | 64.9% | 45.5% | 41.6% | 43.4% | 49.6% | 
8 | COc1ccc(C(=O)Nc2sc3c(c2C#N)CCC(=O)C3)cc1C(F)(F)F | -13.7% (active) | 6.58% (active) | 85.9% | -9.95% (active) | 0.213% (active) | -30.9% (active) | -64.4% (active) | 25.5% | 7.91% (active) | -89.1% (active) | 25.3% | 3.54% (active) | -52.3% (active) | -50.8% (active) | 26.8% | -15.4% (active) | -82.7% (active) | -15.8% (active) | -16.8% (active) | -41.9% (active)
9 | O=C(Nc1cccc(C(F)(F)F)c1)c1cncc(C#Cc2cnc3ccc(N4CCOCC4)nn23)c1 | -58.7% (active) | -4.93% (active) | 5.52% (active) | 6.8% (active) | 0.042% (active) | -48% (active) | -34.1% (active) | 7.95% (active) | -22.9% (active) | -48% (active) | 0.548% (active) | 9.1% (active) | -29.7% (active) | -8.01% (active) | -31% (active) | -8.57% (active) | -88.1% (active) | 3.22% (active) | -49.3% (active) | 
10 | COc1cc2c(cc1OC)CN(CCCCOc1cc(O)c3c(=O)cc(-c4ccccc4)oc3c1)CC2 | 67.2% | 63.5% | 92.5% | 80.7% | 49.6% | 64.2% | 58.4% | 67.7% | 23.9% | -43.8% (active) | 80.3% | -6.81% (active) | -68.6% (active) | 38.5% | 65.9% | 26.2% | 48.7% | 5.33% (active) | -21% (active) | 29.8%
11 | COc1ccc(-c2cc(-c3cc(C(=O)c4ccccc4)n4ccc(C)cc34)nc(N)c2C#N)cc1 | 55% | 36.4% | 83.7% | 29.7% | 44.5% | -7.39% (active) | 71.5% | 79.9% | 13.5% | 73% | 77.9% | 88.3% | 50.8% | 34.4% | 41.2% | 45.2% | 7.52% (active) | 84.4% | 79.8% | 
12 | CN1CCN(Cc2ccc(C(=O)Nc3cccc(Nc4ccc5c(O)cccc5n4)c3)cc2C(F)(F)F)CC1 | -69.8% (active) | 41.3% | -18.6% (active) | -47.2% (active) | -18.5% (active) | -37.3% (active) | -83.9% (active) | -14.2% (active) | -55.9% (active) | -78.6% (active) | -1.97% (active) | 8.33% (active) | -95.9% (active) | -59.5% (active) | 2.2% (active) | -69.3% (active) | -91.5% (active) | -78.7% (active) | -87.3% (active) | 
13 | COc1cc(/C=C/C(=O)c2ccc(C(F)(F)F)cc2)ccc1Oc1nc(Nc2ccc(F)cc2)nc(N(C)C)n1 | 64.6% | 71.7% | 82.8% | 102% | 82.7% | 81.5% | 76.7% | 78.7% | 71.8% | 134% | 82.9% | 48.2% | 87.7% | 85.6% | 65.5% | 64.1% | 93.8% | 75.1% | 72.8% | 
14 | O=C1CCC(N2Cc3c(NCc4ccc(-c5ccccc5)cc4)cccc3C2=O)C(=O)N1 (configuration not stated) | 72.9% | 55.1% | 77.2% | 74.4% | 36.4% | 24.3% | 82.7% | 71.6% | 70.8% | 82% | 85% | 72.4% | 15.2% | 22.2% | 68.1% | 81.9% | 58.4% | 103% | 75.4% | 
15 | Cc1ccc(C(=O)N/C(=C2/OCCN2C)[P+](c2ccccc2)(c2ccccc2)c2ccccc2)cc1 | 85.1% | 92.9% | 100% | 96.9% | 83.8% | 60.3% | 57.8% | 97.8% | 103% | 57.9% | 84.9% | 50.4% | 63.6% | 65.6% | 92.7% | 87.3% | 91.4% | 49.6% | 82.9% | 
16 | CCOC(=O)N/C(=C1/OCCN1C)[P+](c1ccccc1)(c1ccccc1)c1ccccc1 | 85.8% | 93.1% | 89.9% | 97.6% | 86.7% | 59.1% | 54.2% | 89% | 101% | 41.3% | 93% | 41.2% | 71% | 59.9% | 103% | 88.1% | 78.1% | 27.8% | 90.9% | 
